Data from PubChem BioAssay (NCI).
About 83,000 compounds went through this panel and 20% of them were active in at least one assay; those are over-represented in the sample as a whole.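 Assay: single dose, 48 h. Readout: percent growth (0 = no net growth; negative = cell death). Active: <10.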 The source made the active and inactive calls.

tested on: NCI-H226 lung; assay: NCI-60 one-dose screen, 48 h (100 = growth as untreated, 0 = no growth, -100 = all killed); conditions: 10 µM unless noted

| Structure (SMILES) | growth |
| --- | --- |
| CC(C)(C)CC(C)(C)n1nnnc1C(Nc1nccs1)c1cc2cccc3ccc4cccc1c4c32 (centres undefined) | 3.26% (active) |
| COc1ccc(/C(N)=N/C(N)=N/c2nc3ccccc3s2)cc1 | 77.8% (inactive) |
| COc1ccc(-c2nn(-c3ccc(S(C)(=O)=O)cc3)cc2/C=N/O)cc1 | 94.7% (inactive) |
| CCOc1cccc(-c2nc3sccn3c2-c2ccnc(S(C)(=O)=O)n2)c1 | 94% (inactive) |
| O=C(c1ccc(Cl)cc1)C1[C@H](c2ccc(Cl)cc2)[C@@H](c2ccccc2)NC12C(=O)Nc1ccccc12 (some centres undefined) | 53.5% (inactive) |

tested on: NCI-H322M lung; assay: as above; conditions: 10 µM unless noted

| Structure (SMILES) | growth |
| --- | --- |
| COc1cc2oc(-c3cccc(NC(=O)c4cc(N)ccc4Cl)c3)cc(=O)c2c(OC)c1OC | 105% (inactive) |
| CC(C)(C)n1cc(-c2ccnc(NCCCNS(=O)(=O)c3cccc(F)c3)n2)c(-c2ccc(Cl)c(O)c2)n1 | 90.9% (inactive) |
| COc1cccc2cc(-c3cc4ccccc4[nH]3)/c(=N\NC(=O)c3ccc(Cl)cc3)oc12 | 41.5% (inactive) |
| Nc1nc(Nc2ccccc2SSc2ccccc2Nc2nc(N)nc(-c3ccc4ccccc4c3)n2)nc(-c2ccc3ccccc3c2)n1 | 91.7% (inactive) |
| O=C(CN1CCN(c2cc(=O)n(-c3ccccc3)c3ccccc23)CC1)Nc1nc(-c2ccccc2)cs1 | 89.4% (inactive) |
| CC(Nc1c(C#N)cnc2ccc(-c3cnc(N)nc3)cc12)c1ccccc1 (centres undefined) | 6.93% (active) |
| CC(=O)Nc1cccc(Nc2nc(N[C@H](C)c3ccccc3)c3ccccc3n2)c1 | 90.3% (inactive) |
| CNC1CCc2c(sc(NC(=O)c3ccc(C(C)(C)C)cc3)c2C(N)=O)C1 (centres undefined) | 66.4% (inactive) |
| COc1cc(OC)cc(C(=O)Nc2cccc(C#Cc3cccc4[nH]nc(N)c34)c2)c1 | 53.6% (inactive) |
| COc1c(N2CC3CCCNC3C2)c(F)cc2c(=O)c(C(=O)N/N=C/c3ccccc3)cn(C3CC3)c12 (centres undefined) | 94% (inactive) |
| COc1ccccc1-n1cc(C#N)c(N)c1C(=O)c1ccc(Br)cc1 | 96.7% (inactive) |
| Nc1nc(-c2cccc([N+](=O)[O-])c2)c(N=Nc2ccccc2)s1 | 76.2% (inactive) |
| COc1ccc(-c2nc3ccc(-c4nnc(SCC(=O)Nc5ccc(C(=O)/C=C/c6ccc(Cl)cc6)cc5)o4)cc3[nH]2)cc1 | 100% (inactive) |
| CCCCCCCn1cc2c(NCCc3ccccc3)ncnc2n1 | 102% (inactive) |
| COc1ccc(-c2nc3cc(Cl)c(Cl)cc3n2CC(=O)N=Nc2c(O)[nH]c3ccc(OC)cc23)cc1 | 80.4% (inactive) |
| CN1CCN(Cc2ccc(NC(=O)c3cncc(C#Cc4cnn5cccnc45)c3)cc2C(F)(F)F)CC1 | 19.8% (inactive) |
| Cc1cc(C)c(N2C(=O)CC(Nc3ccc(Cl)cc3Cl)C2=O)c(C)c1 (centres undefined) | 99.8% (inactive) |
| CC(=O)Nc1cccc(Nc2nc(N[C@@H](C)c3ccccc3)c3ccccc3n2)c1 | 53.7% (inactive) |
| COc1cc(-c2nn(C(C)(C)C)cc2-c2ccnc(NCCCNS(=O)(=O)c3cccc(F)c3)n2)ccc1Cl | 85.3% (inactive) |
| NC(=O)c1cccc(-n2ccc3cc(NC(=O)Nc4ccc(N5CCOCC5)c(C(F)(F)F)c4)ccc32)n1 | 15.8% (inactive) |

| Structure (SMILES) | growth |
| --- | --- |
| O=S(=O)(Nc1cccc2ccccc12)c1ccc(-c2cnc(C3CC3)o2)cc1 | 40.4% (inactive) |
| CCOC(=O)c1c(N)c(C#N)cn1-c1cc(OC)c(OC)c(OC)c1 | 101% (inactive) |
| COc1ccc([C@H]2c3[nH]c4ccccc4c3C[C@H]3C(=O)N(C4CCN(Cc5c(Cl)cccc5Cl)CC4)CC(=O)N23)c(OC)c1 | 94.5% (inactive) |
| COc1ccc2c(c1)c(-c1cc(N)n3nc(-c4cn(C)c5ccc(OC)cc45)cc3n1)cn2C | 101% (inactive) |
| COc1cc2c(cc1OC)C(Sc1ccc(C)cc1)c1c(nc(N)c(C#N)c1N)O2 (centres undefined) | -93.9% (active) |
| C[C@@H](Nc1c(C#N)cnc2ccc(-c3cnc(Cl)c(NS(C)(=O)=O)c3)cc12)c1ccccc1 | 12.1% (inactive) |
| Cc1ccc(NC(=O)N[C@@H](Cc2cc(F)cc(F)c2)C(=O)NC2C(=O)N3C[C@H](O)C[C@H]3C(=O)N3CCCC[C@H]3C(=O)N[C@@H](CO)C(=O)N3C[C@H](C)C[C@H]3C(=O)O[C@H]2C)c(F)c1 (some centres undefined) | 70.7% (inactive) |
| O=C(NCc1ncc[nH]1)c1ccc(-c2nc3ccc4[nH]ncc4c3c3c2CCCC3)cc1 | 21.4% (inactive) |
| CCO/C=N/C1=C(C#N)C(c2ccc(F)cc2)c2sc3c(C)cccc3c2O1 (centres undefined) | 37.6% (inactive) |
| c1cn2c(ccc3nc(-c4cn[nH]c4)c4c(c32)CCCC4)n1 | 75.8% (inactive) |
| O=c1[nH]c2ccccc2cc1CSc1ccccc1Nc1nccc(-c2ccc(Cl)cc2)n1 | 94.1% (inactive) |
| Cn1ccnc1C(=O)/C=C/c1ccc(NC(=O)c2c(F)c(F)c(F)c(F)c2F)cc1 | 94.8% (inactive) |
| Cc1noc(C)c1CSc1nc2ccccc2n1-c1ccccc1 | 104% (inactive) |
| Cn1cc(CNc2nc3ccc(OC/C(=C/F)CN)cc3o2)ccc1=O | 99.3% (inactive) |
| CC(C)(C)CC(C)(C)n1nnnc1C(Nc1nccs1)c1cc2cccc3ccc4cccc1c4c32 (centres undefined) | 93.9% (inactive) |
| COc1ccc(/C(N)=N/C(N)=N/c2nc3ccccc3s2)cc1 | 98.4% (inactive) |
| COc1ccc(-c2nn(-c3ccc(S(C)(=O)=O)cc3)cc2/C=N/O)cc1 | 108% (inactive) |
| CCOc1cccc(-c2nc3sccn3c2-c2ccnc(S(C)(=O)=O)n2)c1 | 93.1% (inactive) |
| O=C(c1ccc(Cl)cc1)C1[C@H](c2ccc(Cl)cc2)[C@@H](c2ccccc2)NC12C(=O)Nc1ccccc12 (some centres undefined) | 65.5% (inactive) |
